KB-V1 MDR tox = KB-V1 MDR subline cytotoxicity. AID 1347076. 3.4% of 400,000 active. KB-V1 MDR cells viability, CellTiter-Glo, 72 h. Potency, µM (series often up to 46.1 µM), usual class: cytotoxic; note: nearly all actives have a fitted effect of over 60% in size
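Luminescent ATP read-out (CellTiter-Glo, 10 min) measures survival of drug-selected KB-V1 MDR cells after 72 h, 37 degrees C compound exposure. Medium: phenol-red-free DMEM, 10% FBS. Values from fitted concentration-response curves.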
HT1080NT lethal = kills 2HG-producing HT-1080-NT fibrosarcoma cells; HT-1080-NT fibrosarcoma viability, CellTiter-Glo ATP luminescence, 48 h; Potency, µM (series often up to 46.1 µM), without a hit: top-dose activity, negative = less viability, actives largely listed as cytotoxic; 1.6% of 360,000 active; AID 686970;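 note: NT is the 2HG producing partner of a matched IDH1 knockdown line; 0% = DMSO-treated cells and -100% = media-only wells without cells; nearly all actives have a fitted effect of over 55% in size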
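Luminescent CellTiter-Glo readout after 48 hours of compound exposure at 37 degrees C defined viability of HT-1080-NT cells. Activity was normalized to DMSO wells and cell-free media wells; concentration-response curves were fitted and assigned curve classes.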
DT40 TDP1 CPT = DT40-hTDP1 cell growth loss with CPT. chicken DT40 Tdp1-/-;hTDP1 cells + 20 nM CPT, ATP luminescence, 48 h. Potency, µM (titrated, usually from 46.2 µM), for the others: top-dose activity change, negative = growth inhibition, actives largely listed as inhibitors. 12% of 420,000 active; note: nearly all actives have a fitted effect of over 55% in size
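Cell growth measured by CellTiter-Glo luminescence after a minimum 48 h, 37 C compound exposure with 20 nM CPT in Tdp1-knockout DT40 cells stably expressing hTDP1, seeded 400/well; qHTS titration format.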
KB-3-1 cytotox = kills parental KB-3-1 adenocarcinoma cells | KB-3-1 viability, CellTiter-Glo ATP luminescence, 72 h | Potency, µM (titrated, usually from 46.1 µM), actives largely listed as cytotoxic | 1.4% of 400,000 active; note: nearly all actives have a fitted effect of over 60% in size
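KB-3-1 parental drug-naive adenocarcinoma cells in DMEM/10% FBS, incubated 72 h at 37 C with pin-transferred compounds across a concentration series. Viability by CellTiter-Glo luminescence; concentration-response curves fitted after normalization.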
HT1080 IDH1KD tx = toxicity to HT-1080 IDH1 knockdown cells (counter line); HT-1080 IDH1 knockdown viability, ATP luminescence, 48 h; Potency, µM (series often up to 46.1 µM), inactives show at the top dose activity, negative = toxicity, usual class: cytotoxic; 2% of 360,000 active; AID 686971;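 note: 0% = DMSO wells and -100% = cell-free medium wells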
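Viability of IDH1-knockdown HT-1080 fibrosarcoma cells was assessed by CellTiter-Glo after 48 h at 37 °C with titrated compound; concentration-effect curves were classified by fit quality and response size.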
TDP1 cell noCPT = qHTS for Inhibitors of human tyrosyl-DNA phosphodiesterase 1 (TDP1): qHTS in cells in absence of CPT. DT40 Tdp1-/- hTDP1 cells, no CPT, ATP luminescence, 48 h. Potency, µM (series often up to 46.2 µM), without a hit: top-dose activity change, negative = growth inhibition, hits mostly inhibitors. 15% of 420,000 active. AID 686978, 2013; note: nearly all actives have a fitted effect of over 55% in size
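Growth kinetics read by CellTiter-Glo luminescence after ≥48 hr at 37 °C. Cells: DT40 Tdp1-/- stably carrying human TDP1, 400 per well, compound exposure in the absence of CPT (DMSO vehicle).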
Numbers without * were called inactive. Sampled rows, rich in hits. Any-hit rate of the full collection: about 19%. Calls come from the whole dose curve; as a rule, active = well fitted curve in the direction sought with a large enough effect; inconclusive = small, poorly fitted or top-dose-only effect, or another doubt; inactive = no such curve, though single readings can be large; an effect the other way counts as inactive or inconclusive. Unless noted, % is set by controls: 0 for no effect and ±100 for the full control effect; potency is the fitted concentration of half-maximal effect.

CCOC(=O)C1(CC)CC(CSc2nc3ccccc3[nH]2)OC1=O (configuration not stated) was read as KB-V1 MDR tox inactive, HT1080NT lethal 3%, DT40 TDP1 CPT inconclusive, KB-3-1 cytotox inactive, HT1080 IDH1KD tx 2% and TDP1 cell noCPT inconclusive.
CC(C)(C)OC(=O)CC[C@@H](C(=O)N1CCN(C(=O)OC(C)(C)C)CC1)n1cc(C(Cc2ccc(O)cc2)NC(=O)OC(C)(C)C)nn1 (some centres not stated) was read as KB-V1 MDR tox inactive, HT1080NT lethal 8%, DT40 TDP1 CPT 18µM*, KB-3-1 cytotox inactive, HT1080 IDH1KD tx 12% and TDP1 cell noCPT 16µM*.
Screening COC1=C2C[C@H](C)C[C@H](OC)[C@@H](O)[C@@H](C)C=C(C)[C@H](OC(N)=O)[C@@H](OC)C=CC=C(C)C(=O)NC(=CC1=O)C2=O returned KB-V1 MDR tox inactive, DT40 TDP1 CPT 0.079µM*, KB-3-1 cytotox inconclusive and TDP1 cell noCPT 0.025µM*.
Screening C(=N\Nc1nncc2ccccc12)/c1ccccn1 returned KB-V1 MDR tox inactive, HT1080NT lethal inconclusive, DT40 TDP1 CPT 2.3µM*, KB-3-1 cytotox inconclusive, HT1080 IDH1KD tx 5.2µM* and TDP1 cell noCPT 2.9µM*.
`CCOc1c(Br)cc(CNc2ccc(N3CCN(C(C)=O)CC3)cc2)cc1OC` gave KB-V1 MDR tox inactive, HT1080NT lethal -19%, DT40 TDP1 CPT 16µM*, KB-3-1 cytotox inactive, HT1080 IDH1KD tx -12% and TDP1 cell noCPT inconclusive.
`Cc1cc2c(c(/C=C/C(=O)c3ccccc3)c1)OC1(C=C2)Oc2ccccc2C(=O)N1C` (configuration not stated) gave KB-V1 MDR tox inconclusive, HT1080NT lethal inconclusive, DT40 TDP1 CPT inconclusive, KB-3-1 cytotox 16µM*, HT1080 IDH1KD tx inconclusive and TDP1 cell noCPT 26µM*.
CCOC(=O)c1ccc(NC(=O)c2nc[nH]c2C(=O)N(C)CCO)cc1 was read as KB-V1 MDR tox inactive, HT1080NT lethal 15%, DT40 TDP1 CPT 0%, KB-3-1 cytotox inactive, HT1080 IDH1KD tx 7% and TDP1 cell noCPT 9%.
CC1CCN(C(=O)Nc2ccc3nsnc3c2)CC1 was read as KB-V1 MDR tox inactive, HT1080NT lethal 6%, DT40 TDP1 CPT 0%, KB-3-1 cytotox inactive, HT1080 IDH1KD tx 22% and TDP1 cell noCPT -21%.
`Cc1ccc(C)c(CN2C(=O)c3ccccc3S(=O)c3ccc(C(=O)NCCCN4CCCC4)cc32)c1` (configuration not stated) gave KB-V1 MDR tox inactive, HT1080NT lethal inconclusive, DT40 TDP1 CPT inconclusive, KB-3-1 cytotox inactive, HT1080 IDH1KD tx inconclusive and TDP1 cell noCPT inconclusive.
For O=C(CSc1ncn[nH]1)Nc1nc(-c2ccccc2)cs1 the results were KB-V1 MDR tox inactive, HT1080NT lethal -10%, DT40 TDP1 CPT -24%, KB-3-1 cytotox inactive, HT1080 IDH1KD tx -5% and TDP1 cell noCPT -23%.
Cc1cc(C)c(NC(=O)CSc2nc3ccccc3c3nc(-c4ccccc4)nn23)c(C)c1 was read as KB-V1 MDR tox inactive, DT40 TDP1 CPT -1%, KB-3-1 cytotox inactive and TDP1 cell noCPT -1%.
Screening COc1ccc(CN2C=C3C(=O)C(C)(OC(=O)C4CCCC4)C(=O)C=C3C=C2c2ccsc2)cc1 (configuration not stated) returned KB-V1 MDR tox inactive, HT1080NT lethal -12%, DT40 TDP1 CPT inconclusive, KB-3-1 cytotox inactive, HT1080 IDH1KD tx 0% and TDP1 cell noCPT 12µM*.
For CC1(c2ccccc2)CC(C)(C)N2C(=O)/C(=C3\SC(=S)NC3=O)c3cccc1c32 (configuration not stated) the results were KB-V1 MDR tox inconclusive, HT1080NT lethal 8%, DT40 TDP1 CPT 23µM*, KB-3-1 cytotox inactive, HT1080 IDH1KD tx 8% and TDP1 cell noCPT 15µM*.
`CCOC(=O)c1sc(=S)n(C)c1NC(=O)c1ccc(OC)cc1` gave KB-V1 MDR tox inactive, HT1080NT lethal 1%, DT40 TDP1 CPT 2.3µM*, KB-3-1 cytotox inactive, HT1080 IDH1KD tx 0% and TDP1 cell noCPT 21µM*.
For CCCOC(=O)c1c(NC(=O)C(C)Sc2nc(-c3ccccc3)cc(C(F)(F)F)n2)sc(C(=O)N(C)C)c1C (configuration not stated) the results were KB-V1 MDR tox inconclusive, DT40 TDP1 CPT inconclusive, KB-3-1 cytotox inconclusive and TDP1 cell noCPT 15µM*.
`N=c1n(Cc2ccccc2)c2ccccc2n1CC(O)COc1ccccc1` (configuration not stated) gave KB-V1 MDR tox 21µM*, HT1080NT lethal inconclusive, DT40 TDP1 CPT 7.3µM*, KB-3-1 cytotox 21µM*, HT1080 IDH1KD tx inconclusive and TDP1 cell noCPT 6.5µM*.
Screening Cc1cc(C)c(S(=O)(=O)NCc2ccncc2)c(C)c1 returned KB-V1 MDR tox inactive, DT40 TDP1 CPT 7.3µM*, KB-3-1 cytotox inactive and TDP1 cell noCPT 7.3µM*.
`CCOC1=C2CN(S(=O)(=O)c3ccccc3)[C@H](c3ccccc3)C[C@H]2n2c(=O)n(-c3ccccc3)c(=O)n2C1` gave KB-V1 MDR tox inactive, HT1080NT lethal 17%, DT40 TDP1 CPT 3%, KB-3-1 cytotox inactive, HT1080 IDH1KD tx inconclusive and TDP1 cell noCPT 4%.
O=c1c(-c2ccc(Cl)cc2)nc2cnc(N3CCOCC3)nc2n1C[C@H]1CCCO1 was read as DT40 TDP1 CPT 3% and TDP1 cell noCPT 10%.
For Cc1cccc(C(=O)N(Cc2nc(-c3ccc(Cl)cc3)no2)C(C)C)c1 the results were KB-V1 MDR tox inactive, DT40 TDP1 CPT inconclusive, KB-3-1 cytotox inactive and TDP1 cell noCPT inconclusive.
For COc1ccc(C)cc1NC(=O)CNc1ccccc1CN(C)C1CCCCC1 the results were KB-V1 MDR tox inactive, HT1080NT lethal -24%, DT40 TDP1 CPT 18µM*, KB-3-1 cytotox inactive, HT1080 IDH1KD tx inconclusive and TDP1 cell noCPT inconclusive.
For O=C(Nc1cccc(S(=O)(=O)N2CCCCCC2)c1)c1ccc(Cl)nc1 the results were KB-V1 MDR tox inactive, HT1080NT lethal -9%, DT40 TDP1 CPT 18µM*, KB-3-1 cytotox inactive, HT1080 IDH1KD tx -27% and TDP1 cell noCPT 15µM*.
`Cc1cccc(N(C)C(=O)CCNS(=O)(=O)c2ccc3c(c2)CCN3C(=O)C2CC2)c1` gave KB-V1 MDR tox inactive, DT40 TDP1 CPT 16µM*, KB-3-1 cytotox inactive and TDP1 cell noCPT 21µM*.
For COc1cc(/C=N/NC(=S)NCCc2ccccc2)cc(OC)c1OC the results were KB-V1 MDR tox inactive, HT1080NT lethal -6%, DT40 TDP1 CPT 26µM*, KB-3-1 cytotox inactive, HT1080 IDH1KD tx -2% and TDP1 cell noCPT 16µM*.
